Assay outcomes from PubChem.
Most compounds without a hit are left out; they make up all but 8% or so of the library.
MCF10A rerep: DNA re-replication induction in MCF 10a cells. Potency, µM (doses to about 46.1 µM), for the others: at the top dose activity, positive = re-replication, most hits filed as activators. 350,000 tested, 2.9% active. MCF 10A DNA re-replication, Hoechst nuclear intensity, 48 h; further: % of control where 0% means no effect; nearly all actives have a fitted effect of over 50% in size
HT1080NT lethal: kills 2HG-producing HT-1080-NT fibrosarcoma cells. HT-1080-NT fibrosarcoma viability, CellTiter-Glo ATP luminescence, 48 h. Potency, µM (top dose mostly 46.1 µM), without a hit: at the top dose activity, negative = less viability, usual class: cytotoxic. 360,000 tested, 1.6% active. AID 686970;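 further: NT is the 2HG producing partner of a matched IDH1 knockdown line; 0% = DMSO-treated cells and -100% = media-only wells without cells; nearly all actives have a fitted effect of over 55% in size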
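Compounds were tested in concentration-response format on HT-1080-NT cells for 48 hours at 37 degrees C. Cell viability came from CellTiter-Glo luminescence; curves were classified by r2, response magnitude and activity.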
HT1080 IDH1KD tx: toxicity to HT-1080 IDH1 knockdown cells (counter line) | HT-1080 IDH1 knockdown viability, ATP luminescence, 48 h | Potency, µM (highest dose often 46.1 µM), inactives show at the highest dose activity, negative = toxicity, usual class: cytotoxic | 360,000 tested, 2% active | AID 686971;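 further: 0% = DMSO wells and -100% = cell-free medium wells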
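After a 2 h attachment period, IDH1KD HT-1080 cells took pin-transferred compound for 48 h at 37 °C; ATP-based luminescence after 10 min room-temperature reagent incubation reported viability.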
KB-3-1 tox: KB-3-1 parental cell cytotoxicity | KB-3-1 viability, CellTiter-Glo ATP luminescence, 72 h | Potency, µM (doses to about 46.1 µM), hits mostly cytotoxic | 400,000 tested, 1.4% active; further: on the % scale 0 is the no-effect control and ±100 the full control effect; nearly all actives have a fitted effect of over 60% in size
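Cytotoxicity measured as CellTiter-Glo luminescence after 72 h at 37 C. Compound titrations were pinned onto drug-naive KB-3-1 parental adenocarcinoma cells grown in DMEM with 10% FBS, and normalized data fitted to concentration-response curves.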
KB-V1 cytotox: kills drug-selected multidrug resistant KB-V1 cells; 400,000 tested, 3.4% active; Potency, µM (highest dose often 46.1 µM), most hits filed as cytotoxic; KB-V1 MDR cells viability, CellTiter-Glo, 72 h; AID 1347076; further: on the % scale 0 is the no-effect control and ±100 the full control effect; nearly all actives have a fitted effect of over 60% in size
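Cytotoxicity toward P-gp-expressing KB-V1 cells was determined as loss of CellTiter-Glo luminescence after 72 h at 37 degrees C. Compounds were tested in quantitative HTS format across a concentration range, with curves fitted to normalized data.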
SW480 rereplic: inducers of DNA re-replication in SW480 colon cancer cells; SW480 DNA re-replication, Hoechst DNA content imaging, 48 h; Potency, µM (titrated, usually from 46.1 µM), inactives show top-dose re-replication activation, most hits filed as activators; 340,000 tested, 1.8% active; AID 624297; further: % of control where 0% means no effect; nearly all actives have a fitted effect of over 55% in size
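Cells (250 per well) received 23 nL compound or DMSO by pin tool and were kept 48 hr at 37 C, 5% CO2. Nuclei were then stained with Hoechst for 40 min and scanned for DNA content.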
Active calls of the source: *; i = inactive; ? = inconclusive; · = no result given; ! = not active in a repeat; [ ] = remark or other dose. The call rests on the fitted dose curve; in most records, active means well fitted curve in the direction sought with a large enough effect; inconclusive means small, poorly fitted or top-dose-only effect, or another doubt; inactive means no such curve, though single readings can be large; an effect the other way counts as inactive or inconclusive. Potency means the concentration at half of the fitted maximal effect.

SMILES | MCF10A rerep | HT1080NT lethal | HT1080 IDH1KD tx | KB-3-1 tox | KB-V1 cytotox | SW480 rereplic
CCN(C(=O)c1cc2c(=O)oc3ccccc3c2s1)c1ccccc1F | · | · | · | i | i | ·
O=C1NC(=S)S/C1=C\c1ccc(SCc2ccco2)o1 | -10% | -8% | -6% | i | ? | -2%
CC(=O)c1cc2c(cc1N/C(=N/S(=O)(=O)c1ccc(F)cc1)c1ccccc1)OCO2 | · | · | · | i | i | ·
Nn1cnnc1N/N=C\c1ccc(-c2ccccc2[N+](=O)[O-])o1 | ? | -23% | -24% | 7.3µM* | 2.1µM* | 2%
C/C(=N\NC(=O)c1ccccc1C)c1ccc(NC(=O)c2cccs2)cc1 | -1% | -3% | -30% | i | 5.8µM* | ?
Cc1ccc(Cl)cc1NC1=C/C(=N\S(=O)(=O)c2cccs2)c2ccccc2C1=O | 0.65µM* | 3.7µM* | 4.6µM* | 3.3µM*! | 9.2µM*! | 2.9µM*
C=C(C(=O)O)c1ccc2ccccc2c1 | · | · | · | i | i | ·
CCc1ccc(CNC(=O)c2sc3ncccc3c2-n2c(C)ccc2C)cc1 | · | · | · | ? | i | ·
CCCc1nc(NCc2ccccn2)c2nnn(Cc3ccccc3F)c2n1 | 0% | 5% | 2% | ? | 2.9µM* | -46%
CN(C)CC(C(=O)c1ccccc1)c1ccccc1 (centres undefined) | 2.6µM* | -3% | 13µM* | ? | ? | 25%
COCCNC(=O)C1(C)Cc2c(-c3cccc(C(N)=O)c3)ccnc2O1 (centres undefined) | · | 12% | 2% | i | i | ·
CC(=O)N1CCc2c(sc3c2c(=O)n(-c2ccccc2)c(=O)n3Cc2cccc(C(F)(F)F)c2)C1 | · | · | · | ? | i | ·
CCCOC(=O)c1ccc(Oc2cn[nH]c2-c2ccc(OC)cc2O)cc1 | ? | 21µM* | 18µM* | ? | ? | ?
COc1ccccc1Nc1c2c(nc3ccccc13)CCC2 | 12µM* | ? | ? | ? | ? | 15µM*
COc1ccc(C2Nc3ccccc3C(=O)N2c2ccc(F)cc2)cc1COc1ccc(NC(C)=O)cc1 (centres undefined) | · | · | · | i | i | ·
N#CC1=C2SCC(O)(c3ccccc3)N2C(=O)CC1c1cccs1 (centres undefined) | 1.3µM* | 0.63µM* | 0.35µM* | 0.73µM* | 0.58µM* | 7.3µM*
O=C(CCNS(=O)(=O)c1ccccc1F)N1CCN(C(c2ccccc2)c2ccccc2)CC1 | ? | -22% | -25% | ? | 8.2µM* | ?
Cn1c(=O)c2c(nc(SCC(=O)N3CCCCCC3)n2C)n(C)c1=O | -3% | 0% | -13% | i | 15µM* | 3%
C=CCn1c(CNc2ccc(C)cc2)nnc1SCC(=O)N/N=C/c1ccc(O)cc1O | ? | ? | -16%[9.24 µM] | i | i | -1%
O=C1CC(N2CCN(C/C=C/c3ccccc3)CC2)C(=O)N1CCc1ccccc1 (centres undefined) | ? | ? | -24% | i | 12µM* | 1%
CCCCCCCCCCCCCCC[C@@H](O)[C@@H](N)CO | -22% | 18µM* | 21% | i | ? | -75%
O=C(Nc1ccc(S(=O)(=O)N2CCCC2)cc1)Nc1ccc(F)cc1F | 5% | -2% | -25% | i | i | -5%
CN(C)S(=O)(=O)c1ccc(Cl)c(NC(=O)CSc2nc3c(cc2C#N)C(=O)CCC3)c1 | ? | 10% | -6% | i | 10µM* | 2.6µM*
CCOc1ccc(CCNC(=O)c2ccc(-c3nc(COc4ccc(C)cc4)c(C)o3)cc2)cc1 | · | · | · | i | i | ·
Cc1ccc(NC(=O)[C@H](NC(=O)[C@@H]2Cc3ccccc3CN2)c2ccccc2)cc1 | 0% | -3% | 1% | i | i | -33%
SMILES | MCF10A rerep | HT1080NT lethal | HT1080 IDH1KD tx | KB-3-1 tox | KB-V1 cytotox | SW480 rereplic
O=C(NCCN1C(=O)S/C(=C\c2ccc(Cl)cc2)C1=O)C1=COCCO1 | 2% | -12% | 0% | · | · | 0%
Cc1cc2ccccc2n1CCNC(=O)c1ccccc1F | · | · | · | i | i | ·
CC1=CC(C)(C)Nc2ccc(OC(=O)C(C)N3C(=O)c4ccccc4C3=O)cc21 (centres undefined) | ? | 21µM* | 18µM* | ? | ? | 3.7µM*
COc1cccc(C(C(=O)NC2CCCC2)N2CCN(c3cc(C)ccc3C)CC2)c1OC (centres undefined) | · | ? | ? | ? | 16µM* | ·
O=C(Nc1nc2ccccc2[nH]1)C1CC1 | 18µM* | ? | ? | ? | 10µM* | 21µM*
CC(=O)N1CCc2c(sc(NC(=O)CCS(=O)(=O)c3ccccc3)c2C(N)=O)C1 | ? | 3% | -1% | ? | i | 21µM*
Cc1ccc2c(CC(=O)N(Cc3ccc(N(C)C)cc3)Cc3ccco3)coc2c1C | · | · | · | ? | i | ·
COc1ccc(CN(C)C(=O)CNC(=O)c2sc3ccccc3c2Cl)c(OC)c1OC | 0% | 4% | 4% | ? | 5.8µM* | -2%
Cn1c(-n2cccc2)c(-c2c(-c3ccccc3)[nH]c3c2c(=O)n(C)c(=O)n3C)c(=O)n(C)c1=O | · | · | · | i | i | ·
CCN1CCN(c2ncc3c(n2)CC(c2cc(OC)c(OC)c(OC)c2)CC3=O)CC1 (centres undefined) | 21µM* | ? | 4.1µM* | ? | i | 4.1µM*
N=c1c2c(-c3ccccc3)c(-c3ccccc3)n(Cc3ccco3)c2ncn1CCCn1ccnc1 | ? | ? | ? | ? | 16µM* | ?
O=C(COC(=O)c1c2c(nc3ccccc13)/C(=C\c1cccs1)CCC2)Nc1ccccc1 | ? | -12% | -28% | 12µM* | 2.3µM* | 13µM*
CC(C)[C@H](NC(=O)c1ccccc1)C(=O)OCC(=O)c1ccc(S(=O)(=O)N2CCCCC2)cc1 | 2% | 2% | 0% | i | 21µM* | -2%
O=C(CCCCCn1c(=S)[nH]c2ccc(N3CCOCC3)cc2c1=O)NCc1ccccc1Cl | 18µM* | -10% | -10% | i | i | ?
COc1ccc(OC)c(N(CC(=O)N2CCC(C)CC2)S(=O)(=O)c2ccc(OC)c(OC)c2)c1 | 0% | 11% | 1% | i | i | 11%
COc1ccc(NS(=O)(=O)c2cc(NC(=O)c3cnc(C)cn3)ccc2N2CCCCC2)cc1 | 25% | -9% | -13% | i | i | 5%
COc1cc(C)c2sc3ccccc3c(=O)c2c1NCCN(C)C | · | ? | ? | i | ? | ·
CCC(=O)c1ccc2c(c1)N(CCCN(C)C)c1ccccc1S2 | 8% | 23µM* | 23µM* | i | i | ?
COc1ccc(S(=O)(=O)N2C3CCC2CC(NC(=O)NC2CCCCC2)C3)cc1 (centres undefined) | ? | 7% | -7% | i | 16µM* | -2%
Cc1cnn(CCC(=O)NNC(=S)NCC(C)C)c1 | -3% | 13% | 23% | i | i | -3%
COc1ccc(/C=C2\C(=O)NC(=O)c3ccccc32)cc1OC | ? | 0% | 12% | i | i | ?
CCN(CC(O)CON=C1c2ccccc2-c2ccccc21)S(=O)(=O)c1ccc(C)cc1 (centres undefined) | ? | -25% | -25% | i | 18µM* | 2%
